# “And” between values parts separate entries of the source, which are not always exact repeats. Equal values may be shown once. Records with an inconclusive call do not appear. Some structures have more than one record in an assay (separate samples or runs), and their calls can disagree. The source made the active and inactive calls. Calls follow the shape of the full dose curve.
# Target: Acetylcholinesterase (Homo sapiens) (UniProt P22303)
# Test: Acetylcholinesterase (AChE) small molecule antagonists: colormetric cell-based qHTS assay (AID 1347395); also: nearly all actives have a fitted effect of over 30% in size
# Details: SH-SY5Y cells AChE activity, colorimetric (Ellman); series mostly up to 115 µM; activity, negative = inhibition: at the top concentration
# Summary of the method: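 Cells (SH-SY5Y, 2,000 per well) are seeded and left overnight at 37 C. Compound is added for 30 min, then DTNB and acetylthiocholine for a further 90 min at 37 C before absorbance-based thiocholine detection.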
# % is scaled to controls: 0 for no effect and ±100 for the full control effect; potency is read from the fitted curve at half-maximal effect.
# Acetylcholinesterase (Homo sapiens), sequence (P22303 whole entry, looked up): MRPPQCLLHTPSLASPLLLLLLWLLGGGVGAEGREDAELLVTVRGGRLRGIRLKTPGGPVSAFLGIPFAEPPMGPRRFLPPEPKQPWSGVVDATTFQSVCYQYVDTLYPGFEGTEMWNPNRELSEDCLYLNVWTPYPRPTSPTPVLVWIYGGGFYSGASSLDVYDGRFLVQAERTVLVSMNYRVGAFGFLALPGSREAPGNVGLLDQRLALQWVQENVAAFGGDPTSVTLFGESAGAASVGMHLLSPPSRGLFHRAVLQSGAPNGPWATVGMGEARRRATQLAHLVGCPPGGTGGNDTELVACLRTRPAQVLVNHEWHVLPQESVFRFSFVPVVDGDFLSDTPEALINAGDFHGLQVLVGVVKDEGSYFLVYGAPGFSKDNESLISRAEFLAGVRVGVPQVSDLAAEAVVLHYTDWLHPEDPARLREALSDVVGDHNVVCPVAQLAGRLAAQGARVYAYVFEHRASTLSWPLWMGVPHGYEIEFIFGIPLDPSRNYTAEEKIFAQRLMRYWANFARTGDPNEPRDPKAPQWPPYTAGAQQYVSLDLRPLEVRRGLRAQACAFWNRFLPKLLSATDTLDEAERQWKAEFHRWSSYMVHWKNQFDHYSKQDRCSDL
SMILES,"activity, negative = inhibition",Potency
C[C@@H]1C[C@H]2[C@@H]3CCC4=CC(=O)C=C[C@]4(C)[C@@]3(F)[C@@H](O)C[C@]2(C)[C@H]1C(=O)CO,2.35% [at 52.9 µM] (inactive),
CC(C)COC(=O)c1ccccc1O,0.477% (inactive),
Oc1ccc2c(c1)OCO2,-0.359% (inactive),
CO/N=C(/C(=O)N[C@@H]1C(=O)N2C(C(=O)[O-])=C(C[n+]3ccn4ncccc43)CS[C@H]12)c1nsc(N)n1,1.52% [at 52.9 µM] (inactive),
CCc1ccc(Br)cc1,7.92% (inactive),
CCc1cccc(O)c1,,inactive
OC1CCCCCCCCCCC1,,inactive
CC(C)=CCOC(=O)c1ccccc1,0.174% (inactive),
CC(C)Nc1ccccc1,2.08% (inactive),
CC(=O)c1ccc(O)cc1,,inactive
Cn1sccc1=O,,inactive and 71 µM (active)
CC(C)(C)NC[C@H](O)COc1cccc2c1CCCC2=O,-0.0841% [at 52.9 µM] (inactive),
CC(O)CO (stereo not given),,inactive
CC(C(=O)O)c1ccc(-c2ccccc2)c(F)c1 (stereo not given),-0.704% (inactive),
NC(=O)N1C(=O)C(C(=O)c2cc(Cl)cs2)c2cc(F)c(Cl)cc21 (stereo not given),-1.11% (inactive),
CC(C)c1nc(CN(C)C(=O)N[C@H](C(=O)N[C@@H](Cc2ccccc2)C[C@H](O)[C@H](Cc2ccccc2)NC(=O)OCc2cncs2)C(C)C)cs1,0.146% [at 52.9 µM] (inactive),
COc1ccc(/C=N/NC(=O)c2ccncc2)cc1OC,-0.0397% [at 52.9 µM] (inactive),
c1ccc2[nH]ccc2c1,,inactive
CCN(Cc1c(F)cccc1Cl)c1c([N+](=O)[O-])cc(C(F)(F)F)cc1[N+](=O)[O-],0.17% (inactive),
O=c1[nH]c(=O)c2[nH]c(=O)[nH]c2[nH]1,0.0138% [at 10.5 µM] (inactive),

SMILES,"activity, negative = inhibition",Potency
CN1CCN(C2Cc3ccccc3Sc3ccc(Cl)cc32)CC1 (stereo not given),-4.87% [at 52.9 µM] (inactive),
CCN(CC)CC(=O)Oc1ccc(NC(C)=O)cc1,2.96% [at 52.9 µM] (inactive),
Cn1c(=O)c2[nH]c(Br)nc2n(C)c1=O,0.0761% [at 52.9 µM] (inactive),
O=S(=O)(O)C(F)(F)F,0.841% (inactive),
CC(C)(CO)[N+](=O)[O-],-4.06% (inactive),
C=CCOC(=O)/C=C\C(=O)OCC=C,0.876% (inactive),
C=C1C(CCl)(CCl)C2(Cl)C(Cl)C(Cl)C1(Cl)C2(Cl)Cl (stereo not given),1.47% (inactive),
CC1(C)CC(O)CC(C)(C)N1,-0.44% (inactive),
CCc1ccc(CCOc2ccc(CC3SC(=O)NC3=O)cc2)nc1 (stereo not given),,inactive
CC[C@H](NC(C)C)[C@H](O)c1ccc(O)c2[nH]c(=O)ccc12,-1.35% [at 52.9 µM] (inactive),
CCCCCCOC(=O)c1ccc(O)cc1,,inactive
CCCCCCCCCCCCCC[n+]1ccccc1,,31.7 µM (active)
CCCCCCCCCCCSCC(=O)O,-5.93% (inactive),
CCCCCCCCC(=O)O,,3.07 µM (active) and inactive
CC(N)=O,2.05% [at 300 µM] (inactive),
CCOC(=O)OCC,-1.02% (inactive),
COc1nc(C)nc(N)n1,-4.2% (inactive),
C=Cc1cccc(C)c1,,inactive
CCCCCCCCCCCCS,,inactive
CCN(CC)CCNC(=O)c1cc(S(C)(=O)=O)ccc1OC,-10.9% [at 52.9 µM] (inactive),

# — PubChem BioAssay (Tox21)
